Results published in article PMC12136788.
Over roughly 5,800 sequences, “enrichment r” has its median near 0.68; the highest 2% begin near 11. A selection follows.

B1: ENSG00000124766:be:win_1851|3pUTR|ENSG00000124766|bound_else_gene|NA|bound_elsewhere_windowed (ssRNA)
RNA: GGGAGUUCUACAGUCCGACGAUCAGAGACUUGAAGGAGUCUCCCCCUUCCUGCAUCACCACCUUGGUUUUGUUUUAUUUUGCUUCUUGGUCAAGAAAGGAGGGGAGAACCCAGCGCACCCCUCCCCCCCUUUUUUUAAACGCGCAACAGAGGAUUGAGCAUCA
B2: chr9:125236489:125236593:-|3pUTR|ENSG00000044574|msi1_unk|total|mutant (ssRNA)
RNA: GGGAGUUCUACAGUCCGACGAUCUGCCGACACUGAUCUGCCCGUGCUGUAAUAUUGUAAAUACUGGACUCAGGAACUUUUGUCCGGAAAAAAUUGAAAGAACUUAAGUCUCGAAUGUAAUUGGAAUCUUCACCUCAGAGUGGACAACAGAGGAUUGAGCAUCA
B3: chr12:64128047:64128160:+|CDS|ENSG00000196935|unk|FALSE|unique (ssRNA)
RNA: GGGAGUUCUACAGUCCGACGAUCGGCAGCCUGACCAACAUCAGCCGGCACGACUCCCUCAAGAAGAUCGACAGCCCUCCCAUUAGAAGGUCCACGUCAUCAGGGCAAUACACGGGCUUCAAUGACCACAAGCCACUGGACCCACAACAGAGGAUUGAGCAUCA
B4: chr11:30010719:30012678:-|CDS|ENSG00000182255|control|control|control (ssRNA)
RNA: GGGAGUUCUACAGUCCGACGAUCUUUGCUCAAGAAAUUUCGGAGCUCUACUUCUUCUUCCCUGGGGGACAAGUCAGAGUAUCUAGAGAUGGAAGAAGGAGUUAAGGAAUCUCUGUGUGCAAAGGAGGAGAAGUGUCAGGGAAACAACAGAGGAUUGAGCAUCA
B5: chr11:101473508:101473773:-|CDS|ENSG00000137672|control|control|control (ssRNA)
RNA: GGGAGUUCUACAGUCCGACGAUCUCCUCAAAUAAUAUCUGAAGGUCUUUAUGCAAUUGCUGUAGUUUUAAGUUUCUCUAGGAUAGCUUAUAUUUUACCAGCAAAUGAAAGCUUUGGACCUCUGCAGAUAUCACUUGGAAGAACCAACAGAGGAUUGAGCAUCA
B6: ENSG00000092201:stop:overlap|stop_codon|ENSG00000092201|stop_codon|NA|stop_codon (ssRNA)
RNA: GGGAGUUCUACAGUCCGACGAUCUUCCCCGCGUGCCAGCCUUGGUCAUGCAUAGCAGCACCUCUCGCAGUCUCUUCCCGCCCUAGAAGAGGCAACAUCCUUCCCUCCUACUCCGUGGUCACGUCUUGCUGCCCUCCCCUGCCGCAACAGAGGAUUGAGCAUCA

What follows are binders tested against T1, UNK ZnF1-6 (called full-length) (human, UniProt Q9C0B0 30-357) (assay: nsRBNS (natural sequence RNA bind-n-seq); RBNS binding buffer (assumed for nsRBNS): 25 mM Tris pH 7.5, 150 mM KCl, 3 mM MgCl2, 0.01% Triton X-100, 500 ug/ml BSA, 20 U/ml SUPERase-In, 4 C; UNK is unkempt and MSI1 is Musashi-1; names of the RNAs are library labels; protein concentration not given here; high values mean tight binding).
T1 sequence: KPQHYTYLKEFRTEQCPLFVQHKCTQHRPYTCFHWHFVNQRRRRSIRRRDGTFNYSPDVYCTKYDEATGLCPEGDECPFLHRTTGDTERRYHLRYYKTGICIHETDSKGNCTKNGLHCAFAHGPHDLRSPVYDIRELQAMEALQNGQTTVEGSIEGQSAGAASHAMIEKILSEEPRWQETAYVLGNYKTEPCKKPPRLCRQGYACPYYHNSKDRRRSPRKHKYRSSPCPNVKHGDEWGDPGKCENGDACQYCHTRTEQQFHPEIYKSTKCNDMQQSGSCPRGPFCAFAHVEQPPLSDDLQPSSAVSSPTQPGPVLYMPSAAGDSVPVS

Binder	binding signal
B1	0.704 enrichment R
B2	0.446 enrichment R
B3	1.28 enrichment R
B4	0.697 enrichment R
B5	0.473 enrichment R
B6	0.859 enrichment R
